Screening data from PubChem.
Sampled rows, rich in hits. Any-hit rate of the full collection: about 4.9%.
PP1 inh = counter-screen for PP5 inhibitors: inhibitors of human PP1-alpha. inhibition, % at 6.7 µM. P62136. 0.9% of 320,000 active. purified PP1alpha, OMFP fluorescence;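 active means inhibition above the mean inhibition of all tested compounds plus 3 SD, computed separately for each screening campaign, cut at about 15% in these data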
Calb FLC = C. albicans growth modulation with fluconazole; C. albicans CaCi-2 (fluconazole-resistant clinical isolate) + fluconazole, Alamar Blue growth, 48 h; growth inhibition, % (no concentration beside the values); 0.57% of 300,000 active;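 active means growth inhibition above about 58% in most replicates, limit read from the data, passing the limit was not always enough; inconclusive means exactly half the replicates above a set limit; inactive means most replicates below a set limit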;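 further: all wells also contain fluconazole at 8 µg/ml as a sub-toxic cotreatment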
PP5 primary = inhibitors of human protein phosphatase 5 (PP5); purified PP5c, OMFP substrate fluorescence; 0.18% of 320,000 active; inhibition, % at 6.7 µM;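 active means inhibition above the campaign's mean inhibition across all tested compounds plus 3 SD, cut at about 9.5% in these data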
Target sequence (P53041 whole entry, looked up): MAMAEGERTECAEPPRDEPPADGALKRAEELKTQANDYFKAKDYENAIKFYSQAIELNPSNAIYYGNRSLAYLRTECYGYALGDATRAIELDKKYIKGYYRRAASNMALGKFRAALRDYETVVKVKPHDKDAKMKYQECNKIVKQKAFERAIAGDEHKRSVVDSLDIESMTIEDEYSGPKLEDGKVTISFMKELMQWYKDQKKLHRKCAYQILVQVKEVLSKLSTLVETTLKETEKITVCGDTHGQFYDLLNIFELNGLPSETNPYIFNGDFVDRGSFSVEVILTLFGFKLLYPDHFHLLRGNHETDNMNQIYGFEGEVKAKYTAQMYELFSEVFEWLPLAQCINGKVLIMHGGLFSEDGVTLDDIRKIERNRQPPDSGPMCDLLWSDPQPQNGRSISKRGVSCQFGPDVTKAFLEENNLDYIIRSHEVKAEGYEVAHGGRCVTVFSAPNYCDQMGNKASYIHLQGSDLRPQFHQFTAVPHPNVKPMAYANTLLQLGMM
Beta cell apopt = blocks beta cell apoptosis; INS-1E cytokine-induced death, ATP luminescence, 48 h; percent of positive-control rescue, neutral wells zero; protection from apoptosis, % (test concentration not listed); 0.8% of 300,000 active;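 active means Every replicate reaches about 75%, or at least half do and their mean reaches it too, limit read from the data; inconclusive means At least half of replicates reach the limit but their mean does not; inactive means Under half of replicates reach the limit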;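 further: higher means more ATP so stronger rescue from cytokine killing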
CSC inhib = blocks cancer stem cells; 1.1% of 300,000 active; AID 2717; cancer stem cell-like cells viability, luminescence; inhibition, % at 7.5 µM; in the data active means inhibition above about 75%; inconclusive means no clear call, values can overlap the other calls; tested in HMLE shEcad cells
Mdm2 MdmX PPI = disrupts the human Mdm2-MdmX interaction. 3% of 330,000 active. inhibition, % at 8 µM. SaOS-2 split-luciferase Mdm2/MdmX complementation, luminescence. O15151+Q00987. AID 485346;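 active means inhibition of at least 50% at 8 µM in the primary screen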
Mdm2 MdmX conf = human Mdm2/MdmX binding inhibition, confirmed; shares compounds with Mdm2 MdmX PPI; luminescent assay; 55% of 10,000 active; AID 489028; inhibition, % at 8 µM; in the data active means inhibition above about 40%
Full FLuc ctr = full-length luciferase inhibition in Mdm2/MdmX counter-screen | shares compounds with Mdm2 MdmX PPI | SaOS-2 full-length luciferase counterscreen, luminescence | inhibition, % at 8 µM | 77% of 6,200 active | AID 504607;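 active means mean inhibition at 8 µM reaching about 37%, which flags the compound as non-specific, limit read from the data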;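 further: p53-null SaOS-2 cells with luciferase driven by a doxycycline-inducible promoter; compound on cells about two nights before reading with doxycycline added after day one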
Large screens that a line does not name were inactive (follow-up assays come after a bar, where shown); ! = not confirmed by another sample.

O=C(O)CNS(=O)(=O)c1ccc2c(c1)Cc1cc(S(=O)(=O)NCC(=O)O)ccc1-2	none
O=c1[nH][nH]c(-c2ccccc2O)c1C(C[N+](=O)[O-])c1ccc(Br)cc1 (stereo not drawn)	Mdm2 MdmX PPI 54 | Mdm2 MdmX conf inactive
O=C(c1ccccc1)C(CCC(CN1CCOCC1)C(=O)c1ccccc1)CN1CCOCC1 (stereo not drawn)	Beta cell apopt 95, Mdm2 MdmX PPI 95 | Mdm2 MdmX conf 65 | Full FLuc ctr 51
Cn1ncc2c(Nc3ccc(-c4ccccc4)cc3)ncnc21	Calb FLC inconclusive, Mdm2 MdmX PPI 76 | Mdm2 MdmX conf 48 | Full FLuc ctr 73
CC(=O)Nc1cccc(-c2cn3ccccc3n2)c1	none (no result: CSC inhib)
CCC(=O)Nc1ccc(NC(=S)NC(=O)c2oc3ccccc3c2C)cc1	Mdm2 MdmX PPI 72.0 | Mdm2 MdmX conf inactive
O=S(=O)(O)c1cc2oc(-c3ccccc3)nc2c2ccccc12	none
O=C(c1ccccc1)N1CCN(CCc2ccccn2)CC1	none (no result: Beta cell apopt)
COC(=O)c1c(NC(=S)NN2CCN(C)CC2)sc2c1CCC(C)C2 (stereo not drawn)	CSC inhib 103.6, Mdm2 MdmX PPI 91.1 | Mdm2 MdmX conf inactive
COc1ccc(/C(N)=N/OC(=O)c2ccco2)cc1	none
CN(C)C(=O)c1ccc(NC(=O)c2ccc(-c3ccc(Cl)cc3)o2)cc1	none (no result: Calb FLC)
O=C(NCc1ccccc1)C1(c2cccc(F)c2)CCCC1	none
COc1ccc(-c2c(C#N)c(N)nc3c2CCc2ccccc2-3)cc1OC	Calb FLC inconclusive, Mdm2 MdmX PPI 89 | Mdm2 MdmX conf 85 | Full FLuc ctr 50
Cc1nn(Cc2c(Cl)cccc2Cl)c(C)c1NC(=O)Cn1nc([N+](=O)[O-])c(Cl)c1C	Mdm2 MdmX PPI 70 | Mdm2 MdmX conf inactive
CCN(CC)c1ncnc2c1ncn2Cc1c(Cl)cccc1Cl	none
O=C(c1ccccc1F)N1CCCC(C(=O)N2CCc3ccccc3C2)C1 (stereo not drawn)	none
O=C(NCc1cccnc1)c1c(O)c2cccc3c2n(c1=O)CCC3	Mdm2 MdmX PPI 71 | Mdm2 MdmX conf 45 | Full FLuc ctr inactive
COc1cc(SC)ccc1C(=O)NCCNC(=O)c1nonc1N	none (no result: CSC inhib)
COc1ccccc1CN1CCC(CNS(=O)(=O)c2cc(-c3cc(C)no3)ccc2C)CC1	Mdm2 MdmX PPI 55.7 | Mdm2 MdmX conf 43.9 | Full FLuc ctr 75.0
Cc1ccccc1/C=N/NC(=O)Cc1ccc(Cl)cc1	none
O=C(NCCNC(=O)c1ccco1)c1ccco1	none (no result: CSC inhib)
O=C(N/N=C/c1ccccc1O)C1CC(=O)N(c2ccc(Cl)cc2)C1 (stereo not drawn)	Beta cell apopt 84.3, Mdm2 MdmX PPI 76.0 | Mdm2 MdmX conf 59.1 | Full FLuc ctr 36.7
COc1cccc(C(=O)Nc2nc(-c3ccc(S(=O)(=O)N4CCOCC4)cc3)cs2)c1	Mdm2 MdmX PPI 58.0 | Mdm2 MdmX conf inactive
Oc1c(Br)cc(Br)cc1CNn1cnnc1	none
CCOC(=O)CN1N=C(c2ccc(Cl)s2)CSC1=O	none
COC(=O)c1ccc2c(c1)sc(=NC(=O)CCS(=O)(=O)c1ccccc1)n2C	Mdm2 MdmX PPI 51 (no result: Beta cell apopt) | Mdm2 MdmX conf 44 | Full FLuc ctr 77
CCCCn1c(=O)c(CCC(=O)OCC(=O)NC(=O)NCCOC)nc2ccccc21	none
COc1ccccc1NC(=O)Cn1nnc(C(=O)NCc2cccs2)c1N	Mdm2 MdmX PPI 56 (no result: Beta cell apopt) | Mdm2 MdmX conf 64 | Full FLuc ctr 68
CCOc1ccc(OCC)c(NC(=O)c2nnn(CC(=O)Nc3cc(C)cc(C)c3)c2N)c1	Mdm2 MdmX PPI 58 | Mdm2 MdmX conf inactive
CC(C)(C)C(=O)O/N=C(\N)c1c(Cl)cccc1Cl	Mdm2 MdmX PPI 54 | Mdm2 MdmX conf inactive
CC(C)Nc1ccc(Nc2ccnc3cc4ccccc4cc23)cc1	Beta cell apopt 125, CSC inhib 108, Mdm2 MdmX PPI 95 | Mdm2 MdmX conf 100 | Full FLuc ctr 51
COc1ccc(CNC(=O)c2nc(S(=O)(=O)Cc3ccccc3)ncc2Cl)cc1	Mdm2 MdmX PPI 77 | Mdm2 MdmX conf 94 | Full FLuc ctr inactive
Cc1nc(N)sc1C(=O)N/N=C/c1c[nH]c2ccccc12	Mdm2 MdmX PPI 51 | Mdm2 MdmX conf inactive
Cc1cccc(NC(=S)NNC(=O)CCn2cc(C)cn2)c1	none
CCC(C)[C@H](NC(=O)C1(c2ccccc2)CCN(C(=O)OC(C)(C)C)CC1)C(=O)N[C@@H](C(=O)O)c1ccccc1 (stereo partly drawn)	none (no result: Beta cell apopt)
O=C(COC(=O)c1ccc2ccccc2n1)c1ccccc1	none
CC(=O)c1cccc(N(C(=O)CNC(=O)c2ccco2)C(C(=O)NC2CCCC2)c2ccco2)c1 (stereo not drawn)	none
O=C(CN1C(=O)c2ccccc2S1(=O)=O)Nc1ncc(Cl)cc1Cl	Mdm2 MdmX PPI 84 (no result: PP1 inh, Calb FLC, PP5 primary) | Mdm2 MdmX conf 70 | Full FLuc ctr 64
CN1CCN(CCCN2c3ccccc3Sc3ccc(Cl)cc32)CC1	CSC inhib 94!, Mdm2 MdmX PPI 54 (no result: Calb FLC) | Mdm2 MdmX conf inactive
COc1cc(S(=O)(=O)Nc2ccccc2)ccc1N=Cc1c(C)[nH]n(-c2ccc(C)cc2)c1=O	Mdm2 MdmX PPI 67.3 | Mdm2 MdmX conf inactive
O=C(ONC1=NCCCCC1)c1c(F)cccc1F	Mdm2 MdmX PPI 65 | Mdm2 MdmX conf inactive
O=C(c1ccc(Cn2c(=O)[nH]c3ccccc3c2=O)cc1)N1CCN(c2ccc(Cl)cc2)CC1	Mdm2 MdmX PPI 65 | Mdm2 MdmX conf inactive
Cc1ccc(NC(=O)C(C)N=C2NS(=O)(=O)c3ccccc32)cc1F (stereo not drawn)	none
CCn1c(SCC(=O)Nc2oc(-c3ccccc3)c(-c3ccccc3)c2C#N)nnc1-c1ccncc1	none
Cc1ccc(S(=O)(=O)N2[C@@H](c3ccc(C(C)(C)C)cc3)C(C(=O)O)=CC[C@H]2c2ccc(Cl)cc2)cc1	none (no result: PP1 inh, Calb FLC, PP5 primary, Beta cell apopt, CSC inhib)
COC(=O)c1c(O)c2c([nH]c1=O)CCCC2	none
COc1ccc(-c2ccnc(-c3ccc(O)cc3)n2)cc1	Mdm2 MdmX PPI 51.7 | Mdm2 MdmX conf inactive | Full FLuc ctr 83.9
Cc1cc(C)n(-c2nc(NCC(C)O)c3c4c(sc3n2)COC(C)(C)C4)n1 (stereo not drawn)	none
N#C/C(=C/c1ccc(Sc2nc3ccccc3[nH]2)o1)c1cccc(Br)c1	Mdm2 MdmX PPI 60 | Mdm2 MdmX conf inactive
